Laboratory results: PubChem BioAssay

Assay: RPMI8226 myeloma cell viability, profiling panel, resazurin fluorescence, basal, 24 h, PK04 Diversity Set (AID 1180);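 note: RPMI8826 multiple myeloma cell line at 5000 cells per well; test concentration not given here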
Conditions: higher = more signal

Structure (SMILES)	z-score
NC(=O)[C@@]1(Cc2ccccc2)COC(c2ccc(OCCCO)cc2)=N1	-0.0366
CCOC(=O)C[C@H]1[C@H](OC(=O)c2ccc(C(=O)c3ccccc3)cc2)[C@@H](NC(=O)c2ccc3ccccc3n2)c2cc(OCCCO)ccc2N1C(=O)Cc1ccc(OC)cc1	0.131
COC(=O)[C@@H]1N=C(c2ccc(OCCCO)cc2)O[C@@H]1c1ccccc1	1.5
CCOc1cc(C(O)C2C=CC3C(=O)NC(=O)C3N2Nc2ccc(Cl)cc2Cl)ccc1O (stereo not given)	-1.68
CCOC(=O)C=Cc1cccc(C)c1O	-0.529
COC(=O)[C@@]1(Cc2ccc(OC)cc2)[C@H]2c3cc(C(=O)N4CCCC4)n(CCO)c3C[C@H]2CN1C(=O)c1ccccc1	-0.861
CC1=C2[C@@H](CCc3ccccc3)OB(O)C[C@@H]2[C@@H]2C(=O)N(Cc3ccccc3)C(=O)[C@@H]2C1	-0.26
C=CC[C@@H](OC(=O)Nc1ccc(SC)cc1)c1ccc(O)c(F)c1	-0.872
COCCCNC(=O)[C@@]1(CCC(=O)OC(C)(C)C)N=C(c2ccc(OCCCO)cc2)O[C@H]1c1ccccc1N=[N+]=[N-]	0.72
CCOC(=O)C[C@H]1[C@H](OC(=O)c2cc3ccccc3oc2=O)[C@@H](NC(=O)CC(C)C)c2cc(OCCCO)ccc2N1C(=O)c1ccc2ccccc2n1	-0.493
Cc1ccc(C(C)CC(O)C2C=CC3C(=O)N(c4ccccc4)C(=O)C3N2Nc2ccccc2)o1 (stereo not given)	-0.738
CN(C)c1ccc(C(O)C2C=CC3C(=O)NC(=O)C3N2Nc2ccccn2)cc1 (stereo not given)	-1.79
CCCCN1CC=CC23O[C@@H]4/C=C\CCCOC(=O)C4[C@H]2C(=O)N(CCO)[C@@H]3C1=O (stereo not given in full)	0.0725
COc1ccc([Si](C)(C)[C@@H]2[C@@H](CCO)O[C@]3(C(=O)N(Cc4ccccc4)c4ccc(N5C(=O)c6cccc7cccc5c67)cc43)[C@H]2C)cc1	-0.298
Oc1ccc2cc[n+](Cc3cc4c(cc3Br)OCO4)cc2c1	-0.135
CCCNC(=O)[C@@H]1c2ccccc2C(=O)N(Cc2ccc(OC(F)(F)F)cc2)[C@H]1c1ccc(CO)cc1	0.584
COCCOC(=O)N1C(=O)[C@@]2(c3cc(C#CC4=CCCCC4)ccc31)[C@H](c1ccccc1OCCO)N1[C@H](c3ccccc3)[C@H](c3ccccc3)OC(=O)[C@H]1[C@@H]2C(=O)NC[C@H](O)c1ccccc1	-3.52
O=C1N(CCS(=O)(=O)c2ccccc2)c2ccccc2[C@H]2OC(c3ccc(OCCCO)cc3)=N[C@@]12Cc1ccccc1	-1.96

Structure (SMILES)	z-score
[N-]=[N+]=Nc1ccccc1C[C@]1(C(=O)NCCN2CCOCC2)COC(c2ccc(OCCCO)cc2)=N1	1.13
C=CC[C@@]1(C(=O)NCCCOC)N=C(c2ccc(OCCCO)cc2)O[C@@H]1c1ccccc1N=[N+]=[N-]	-0.137
COC(=O)C1=CC(CCCO)=CC(c2ccc(CN3CCCC3)cc2)N(Cc2cccc(OC(F)(F)F)c2)C=C1C(=O)OC (stereo not given)	-0.529
CCCC=C(CCC)[C@@H](NC(=O)c1cccs1)c1ccc(C(=O)OC)cc1	0.429
CC1=C2[C@@H](CCc3ccccc3)OB(O)C[C@@H]2[C@@H]2C(=O)N(C)C(=O)[C@@H]2C1	-0.265
COCCOC(=O)N1C(=O)[C@@]2(c3cc(C#CC4(O)CCCCCC4)ccc31)[C@H](c1ccc(O)cc1)N1[C@H](c3ccccc3)[C@H](c3ccccc3)OC(=O)[C@H]1[C@@H]2C(=O)N1CCN(c2ncccn2)CC1	-0.528
COC(=O)[C@@]1(Cc2ccc(F)cc2)[C@H]2c3cc(C(=O)N(C)C)n(Cc4ccc(OC(F)(F)F)cc4)c3C[C@H]2CN1C(=O)c1ccccc1	-0.603
C=CCNC(=O)[C@H]1[C@@H]2C(=O)O[C@@H](c3ccccc3)[C@@H](c3ccccc3)N2[C@@H](c2ccccc2OCCO)[C@]12C(=O)N(C(=O)OCCOC)c1ccc(C#CC3(O)CCCCCC3)cc12	-4.17
C=C(COC)/C(=C/C[C@H](OC(=O)c1ccncc1)c1ccccc1OCCO)c1cc(C(=O)OC)ccc1OC	-1.58
CC(C)c1ccc(NN2C(C(O)c3ccc(C#N)cc3)C=CC3C(=O)N(c4ccccc4)C(=O)C32)cc1 (stereo not given)	-1.48
CC(C)NC(=O)[C@@]1(c2ccc([N+](=O)[O-])cc2)CC(=O)N(C2CCCCC2)[C@@H]1c1ccc(CO)cc1	0.367
CCOC(=O)C[C@H]1[C@H](OC(=O)Cc2ccc3c(c2)OCO3)[C@@H](NC(=O)c2ccc3ccccc3n2)c2cc(OCCCO)ccc2N1C(=O)c1ccccc1	-0.139
O=c1cccc(-c2ccc([N+](=O)[O-])cc2)o1	-0.425
CC(C)N1C(=O)C[C@@](C(=O)O)(c2ccc([N+](=O)[O-])cc2)[C@H]1c1ccc(CO)cc1	0.191
CCCCCCCCCC(O)C1C=CC2C(=O)N(c3ccccc3)C(=O)C2N1Nc1cc(OC)c(OC)c(OC)c1 (stereo not given)	-4.03
COC(=O)[C@@]1(Cc2ccc(OC)cc2)[C@H]2c3cc(C(=O)N(C)C)n(Cc4ccc(C)o4)c3C[C@H]2CN1C(=O)c1ccccc1	-4.83
[N-]=[N+]=Nc1ccccc1C[C@]1(C(=O)NCC(O)CO)COC(c2ccc(OCCCO)cc2)=N1 (stereo not given in full)	0.747
